# LMP1 NFkB inh – inhibitors of Epstein-Barr LMP1-induced NF-kappaB reporter; 350,000 compounds, 0.69% hits; LMP1-induced NF-kappaB luciferase reporter cells, luminescence; inhibition, % at 12.5 µM; in the data active means inhibition above about 41%;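 further: 0% = neutral control wells and 100% = reference inhibitor control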
# TWEAK-Fn14 inh – blocks TWEAK-Fn14 interaction in a reporter cell assay; TWEAK-stimulated Fn14 reporter cells, luciferase luminescence, 8 h; inhibition, % at 10 µM; 360,000 compounds, 2% hits; in the data active means inhibition above about 50%
# TRPM1 prom inh – MITF TRPM1 promoter inhibition in SK-MEL-5 cells. 330,000 compounds, 0.83% hits. inhibition, % at 12.5 µM. SK-MEL-5 TRPM1 promoter luciferase, 24 h;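 active means mean inhibition across replicates of 60% or more, whatever share of single replicates reaches that level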
# TROY signal inh – blocks TROY-dependent signaling in reporter cells; Q293 LMP1-TROYcd NF-kB luciferase reporter, 4 h; inhibition, % at 10 µM; 360,000 compounds, 0.98% hits;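 active means compounds whose plate-normalised and pattern-corrected inhibition of the luciferase reporter signal at the single screening dose is 50% or more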
# HIF-2a block – HIF-2a inhibition; 786-0 RCC cells HIF-2a reporter, luciferase luminescence, overnight; inhibition, % at 18.8 µM; 360,000 compounds, 0.72% hits; AID 624352;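 active means inhibition of the luminescence signal of 40% or more relative to plate controls, in a single-dose primary screen at 18.75 µM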
# Peg3 prom inh – inhibitors of Peg3 promoter; inhibition, % at 20 µM; 360,000 compounds, 1.7% hits; HeLa PEG-Prom luciferase reporter, luminescence, overnight;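 active means inhibition of at least 50% at 20 µM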
# * = called active by the depositor; . = no result shown. The list is not random: actives were taken first. Their share in the collection is about 4%.
SMILES,LMP1 NFkB inh,TWEAK-Fn14 inh,TRPM1 prom inh,TROY signal inh,HIF-2a block,Peg3 prom inh
O=C(NCCc1ccccc1)c1ccccc1Cl,46*,78*,4,31,20,-24
CCc1ccc2oc(-c3cccc(N)c3)nc2c1,-28,75*,-18,34,-46,-76
COc1cc(Cl)c([C@@H]2C[C@H]3CN(c4ccccc4)C(=O)[C@]34CCCN24)cc1OC,-1,-14,7,-19,14,19
Cc1ccccc1-c1cccc([C@@H]2C[C@H]3[C@H](CON3C)CN2C(=O)C(C)(C)C)c1,-8,2,-5,-1,8,13
Cc1cccc(-n2ncc3c(N4CCCC4)ncnc32)c1,7,57*,-48,22,-148,-102
CSc1nc(NC(C)(C)C)nc(Oc2ccc(=O)n(C)n2)n1,7,2,-3,-4,4,17
Cc1cccc(NC(=O)c2nc[nH]c2C(=O)NC2CCN(C(=O)OC(C)(C)C)CC2)c1,-9,18,5,12,-1,61*
CCN1CCN(CCNC(=O)c2ccc(/C=C3/Sc4ccccc4N(Cc4ccccc4C)C3=O)cc2)CC1,-6,-76,-6,42,19,87*
O=C(Nc1cc(Cl)ccc1-n1cncn1)c1ccco1,0,9,24,-10,19,25
Cn1c(SCC(=O)NCC2CCCO2)nnc1-c1c[nH]c2ccccc12 (stereo not given),2,12,11,13,15,2
NC(=S)Cc1nc2n(n1)Cc1ccccc1-2,3,21,-3,-3,-8,19
COc1ccc(-c2nc3ccccn3c2Cl)cc1,-15,52*,-15,3,-48,-120
O=[N+]([O-])c1nc2ccccc2[nH]1,-2,21,-5,4,-1,-5
O=C(CCCN1C(=O)/C(=C/c2ccccc2Cl)SC1=S)N1CCCC1,7,58*,21,11,59*,35
Cc1ccccc1C(=O)NC1CCN(Cc2ccccc2)CC1,3,0,8,-10,17,15
Cc1cc(N2CCCC2)c(F)cc1/C=C\[N+](=O)[O-],19,19,18,6,-29,79*
O=C(Oc1ccc(-c2nnco2)cc1)c1ccco1,0,-9,-10,4,-13,-6
COC(=O)c1ccccc1NC(=S)NC(=O)c1ccccc1,5,84*,-10,.,-21,4
CCc1ccc2nc3nc(C)cc(C)c3c(N)c2c1,-8,-46,-18,-67,-52,-13
Oc1ccc(C2C[C@H]3CC[C@@H]2C3)cc1O (stereo not given in full),-8,39,-17,-6,55*,-41
COc1cccc(/C=N/Nc2cc(Cl)nc(C)n2)c1O,-2,34,-48,7,-149,-128
O=C(c1ccsc1)N1CCCC(N2CCN(c3ccccc3F)CC2)C1 (stereo not given),-2,95*,1,-9,-13,-2
COc1cccc(C2CC(c3cccs3)=NN2C(=O)CSC2=NN3CCCC(=O)N=C3S2)c1OC (stereo not given),2,-27,.,-3,12,0
N#Cc1ccc(CN2CCN(C(=O)CNC(=O)Cc3ccccc3)CC2)cc1,1,20,6,10,12,2
CC1CCN(S(=O)(=O)c2ccc(NC(=O)c3ccncc3)cc2)CC1,8,2,23,20,20,14
SMILES,LMP1 NFkB inh,TWEAK-Fn14 inh,TRPM1 prom inh,TROY signal inh,HIF-2a block,Peg3 prom inh
CCCCOC(=O)c1ccc(NC(=O)c2c(OC)cccc2OC)cc1,-8,-22,8,83*,7,-3
NC(=O)C1CCN(c2nc(-c3ccccc3)nc3c2oc2ccccc23)CC1,-9,5,10,-6,-13,27
CSc1ncccc1C(=O)OCC(=O)c1cc(C)n(C)c1C,-23,1,-86,-72,-258,-285
Cc1ccc(C(=O)/C=C\C(=O)c2ccc(C)cc2)cc1,2,28,-5,-75,-75,8
Cc1ccc(S(=O)(=O)N2CCCCC2)cc1C(=O)OC1CCCCC1=O (stereo not given),2,-4,6,13,10,-1
COc1ccc(CNC(=O)CS(=O)CC(=O)O)cc1OC (stereo not given),-3,-7,-4,10,12,5
CC(C)(C)OC(=O)N/N=C\c1ccc([N+](=O)[O-])s1,-7,91*,24,66*,-104,-51
CN(C)CCN1C(=O)c2cccc3cc([N+](=O)[O-])cc(c23)C1=O,58*,-125,84*,-89,46*,97*
O=C(CSc1ccc(Cl)cc1)Nc1cccc(-c2nc3ncccc3o2)c1,7,71*,12,67*,-55,12
Cc1ccc(C(=O)Nc2cccc(C(F)(F)F)c2)cc1NC(=O)c1nccn1C,7,-49,.,-7,-9,4
COc1ccc(C(=O)Nc2cccc(-c3nnc(-c4ccco4)o3)c2)cc1,-8,57*,5,23,-99,43
CCn1c(C)nc2cc(C(=O)NNC(=O)c3ccc(C)cc3)ccc21,-30,72*,-27,78*,-134,-110
O=C(CNC(=O)c1ccccc1)N/N=C/c1cccs1,4,-9,6,12,-20,-5
COc1cc(OC)cc(C(=O)NC2CC3CCC(C2)N3C)c1 (stereo not given),1,9,7,-12,13,0
Cc1cc(C(=O)COC(=O)Cc2n[nH]c(=O)c3ccccc23)c(C)n1-c1ccc2c(c1)OCCO2,14,68*,11,39,-2,25
COc1cccc(Nc2nc(C(N)CC(C)C)cs2)n1 (stereo not given),.,0,.,5,-1,12
COc1ccc2nc(NC(=O)CSc3nc4ccccc4o3)sc2c1,-8,35,-32,68*,-84,-258
O=C(c1cc(C(=O)NCCc2ccccc2)c(=O)n(CCc2ccccc2)c1)c1cc(Cl)ccc1O,5,66*,-7,14,10,52*
C(=N\NCc1ccccc1)/c1ccc2ncccc2c1,.,-1,.,-16,-156,-137
CC(C)(CO)NCc1c(OCc2ccc(Cl)cc2)ccc2ccccc12,10,-15,-10,-16,-54,54*
O=C(O)CC(CC(=O)N1CCN(C(=O)c2ccco2)CC1)c1ccccc1 (stereo not given),1,3,1,15,10,14
Oc1ccccc1N=N/C(=N/Nc1ccccc1O)c1ccccc1,-3,19,-3,5,13,0

# Source: PubChem BioAssay
